# Measured values reported in the supplement of paper PMC3334620.
# Over roughly 33,000 sequences, “E-score (-0.5 to 0.5)” has its median near -0.01; the highest 2% begin near 0.26. What follows is part of a selection rich in the highest values, with near analogues and random picks from the rest.
# Target: Ste12 (UniProt P13574)
# Test: PBM E-score (8-mer binding enrichment) (E-score (-0.5 to 0.5)); higher = stronger / more preferred TF binding
# Conditions: protein concentration: 200 nM; construct: GST-DNA-binding domain
# Procedure: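 Universal 'all 10-mer' protein binding microarrays (Agilent AMADID 015681) probed with GST-tagged S. cerevisiae TFs (full-length or DBD) made by in vitro transcription/translation (PURExpress), about 100-200 nM. Bound TF was detected with fluorescent anti-GST. Each ungapped 8-mer (which stands for itself and its reverse complement) is scored by the PBM enrichment score (E-score), a modified Wilcoxon-Mann-Whitney statistic from -0.5 to +0.5, computed with the Universal PBM Analysis Suite. Scale: above 0.35 generally sequence-specific binding.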
# UniProt P13574, sequence (P13574 whole entry): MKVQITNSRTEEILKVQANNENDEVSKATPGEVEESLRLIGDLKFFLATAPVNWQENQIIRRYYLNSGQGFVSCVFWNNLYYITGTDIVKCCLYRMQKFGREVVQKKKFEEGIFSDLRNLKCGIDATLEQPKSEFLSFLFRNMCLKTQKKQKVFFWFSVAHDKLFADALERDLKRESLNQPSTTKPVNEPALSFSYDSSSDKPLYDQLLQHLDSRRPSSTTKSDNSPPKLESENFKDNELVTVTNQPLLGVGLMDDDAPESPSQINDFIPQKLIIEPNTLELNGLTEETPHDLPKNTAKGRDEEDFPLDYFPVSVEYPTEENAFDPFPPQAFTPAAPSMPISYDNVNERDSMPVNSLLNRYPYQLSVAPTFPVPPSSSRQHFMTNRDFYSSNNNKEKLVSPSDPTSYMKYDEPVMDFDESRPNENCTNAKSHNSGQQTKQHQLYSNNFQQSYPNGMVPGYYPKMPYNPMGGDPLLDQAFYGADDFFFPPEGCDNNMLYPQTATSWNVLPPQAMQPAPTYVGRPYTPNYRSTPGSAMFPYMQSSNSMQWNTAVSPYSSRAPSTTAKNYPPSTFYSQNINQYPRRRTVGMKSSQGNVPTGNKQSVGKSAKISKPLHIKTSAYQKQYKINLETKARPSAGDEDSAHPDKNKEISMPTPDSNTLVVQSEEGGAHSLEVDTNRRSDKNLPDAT
row,Sequence,PBM E-score
1,GCCGACGA,0.17
2,GATAAAAA,0.277
3,ATCTCTCG,-0.0464
4,AGTCTAGC,-0.223
5,AGCCTCTG,-0.135
6,GTTTTAAA,0.378
7,ATCCAAGA,0.136
8,CAAATTAA,0.203
9,CAAAGAAA,0.214
10,TAAAACGA,0.134
11,GCAGGTAA,0.0649
12,CTGGCTAA,-0.0552
13,AGCGCTAG,-0.0146
14,CTAATAAA,0.145
15,CCCCCGCC,-0.0801
16,CACCACTC,-0.164
17,CCAATCGA,0.067
18,AGGGCGGA,-0.248
19,AATTCATG,0.255
20,AATATCAG,0.0475
21,CCATTTTA,0.267
22,CCCGCGGG,0.0996
23,CATGGCAA,0.0424
24,GAAACACA,0.408
25,GAATCTGA,-0.0846
26,CTTTTTAA,0.104

row,Sequence,PBM E-score
1,ACCTTTGA,0.0506
2,CAAACAGA,0.12
3,GGAAAACC,0.0776
4,GCAAGGGA,-0.0936
5,AACCAATC,0.259
6,CGTTTTGC,0.197
7,CCAAAAAC,0.216
8,CGAGACAA,0.0198
9,GTTTAAAA,0.3
10,CAATCCCA,-0.0795
11,GGGGTGAA,0.0185
12,AAATTGTC,0.268
13,CCCTTGCG,-0.0882
14,CCCCGGGG,-0.186
15,CTCCCATA,-0.0685
16,GGTTTTAA,0.298
17,ACTCTGAA,0.177
18,GCGGTTTA,0.13
19,AGGCGAGA,-0.195
20,CCTCAAAA,0.198
21,CCAATATA,-0.103
22,AGATTTAA,0.0444
23,AACAAATG,0.176
24,GCGTTTTA,0.352
25,ATGAATGA,0.192
26,CCCGTAAG,-0.0733

row,Sequence,PBM E-score
1,ACGAATGA,0.135
2,ATAACTAT,0.0787
3,GCAAACAA,0.146
4,GGCTTTAA,0.0191
5,ACGAAAAG,0.16
6,CGATCTCC,-0.108
7,ACGCTGCG,-0.0283
8,GATAGAAC,0.0461
9,CAAACGTA,-0.052
10,CTGTGAAA,0.322
11,TCAACTCA,0.0748
12,AAGTAAAC,0.0949
13,GAGTTTCC,-0.00944
14,ACCGTTTA,0.059
15,GCCACAGC,-0.299
16,CTTGAAAA,0.157
17,CGAATGAA,0.084
18,AAGCCCCG,0.0304
19,CCGGTTTC,0.298
20,GAAACGGC,0.229
21,GCCCTCGA,-0.216
22,GCCTCTAC,-0.239
23,CCGTTACA,0.318
24,CAAACCTC,-0.105
25,ACCGTTAC,-0.0206
26,AATACAAC,0.157

row,Sequence,PBM E-score
1,CTTTTACA,0.269
2,GTTTGTTA,0.169
3,CCCTGTTA,0.279
4,AAGTTACG,0.0247
5,AGGAGGGG,0.285
6,ATGTTTCG,0.366
7,CCAGGAGA,-0.24
8,CAAACGCC,0.0326
9,TAATGAAA,0.155
10,CAAATACC,0.185
11,CCCCTACC,0.0111
12,TGGCATAA,0.307
13,CGAATACA,0.0383
14,CATGAAGA,-0.0377
15,AAATTAAA,0.206
16,CCTAGAAA,0.144
17,CAAACGAC,0.128
18,AGAAACAC,0.121
19,ATAATTAT,0.195
20,ACAACTGG,-0.0989
21,CCCTTCAC,-0.0106
22,AAACATAC,0.241
23,CTAAAAGA,0.0876
24,CGATTAAA,0.073
25,CAGAAACA,0.156
26,AAGTCGGC,-0.16

row,Sequence,PBM E-score
1,AGGGTGGG,0.35
2,AGTGAGCG,-0.176
3,GATAAATA,0.215
4,AGACCACA,-0.0546
5,AACTCATG,0.129
6,ATTTACAC,0.18
7,CGTATCAA,0.088
8,TAAACACA,0.175
9,ATATATAC,0.271
10,AAAAAATT,0.197
11,CATATAAA,0.0963
12,ACCCAAAG,-0.0486
13,TTCTGAAA,0.365
14,CGCCCCTA,0.214
15,ACCCTCAC,-0.029
16,GTGATACA,0.195
17,TCCACAAA,0.14
18,CGTTTCCC,0.165
19,ACTTTTAA,0.164
20,AGGCGGGA,0.0721
21,CTGTAACA,0.268
22,CAGAGCAC,0.0445
23,AGGAGGGC,-0.081
24,GGACATAA,0.0357
25,AAACTTTA,0.294
26,ACATCTTG,-0.151

row,Sequence,PBM E-score
1,ACAACTCG,0.0864
2,CTTTGTAA,0.152
3,CTCATTAA,0.111
4,CACTCCCA,0.0996
5,AAAGAATC,0.136
6,ACAGAAGG,-0.173
7,CGTTACAA,0.314
8,CCCGAGTC,0.0359
9,AACAAAAG,0.119
10,CGAAACCA,0.209
11,TACGCAAA,-0.0817
12,GTTTGAAA,0.409
13,GCGTTTGA,0.0907
14,CAGGCAAA,0.0381
15,CAGAAAAC,0.133
16,ACCGGTGC,-0.0741
17,TTCAAAAA,0.298
18,GGTTACTA,0.0972
19,GATTATTA,0.196
20,CACGTGGG,-0.129
21,CACGTTTA,-0.00355
22,GGCGCTCA,-0.066
23,ACTTCCAT,0.0326
24,CTCCCCTC,0.28
25,ACGTTTAG,-0.156
26,CTGGTCGA,-0.196

row,Sequence,PBM E-score
1,GCCTCCCA,-0.104
2,ACGCTAGA,-0.209
3,ACATTTAG,-0.0629
4,GGGGTTCA,-0.0134
5,AAACAACA,0.287
6,CTTTGAAA,0.318
7,CGCTCTGA,0.0576
8,ACGCCACG,-0.182
9,CGTATACA,0.306
10,GCATTAAA,0.111
11,TCTTTGAA,0.161
12,ATCTCAAA,0.27
13,ATTACAAA,0.165
14,CGTGCGTA,-0.0557
15,ATTAATCG,0.273
16,GAGCTTTA,-0.0834
17,CTGTTTCA,0.484
18,AGAGACAA,-0.154
19,TTCCGAAA,0.264
20,ATAAAACA,0.368
